# According to the supplement of paper PMC11001985:
# Unmarked numbers belong to inactive results.
# Biological target: WLS (lysine site: K217) (UniProt Q5T9L3)
# Assay: lysine labeling ratio R10:1 (500 µM / 50 µM probe), SILAC-ABPP in living cells; higher = lower intrinsic lysine reactivity toward the probe, active = 2 or less
# Details: HeLa; probe concentrations 500 vs 50 µM
# Procedure: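 Living HeLa cells (SILAC light/heavy) in PBS at room temperature were labeled with 50 µM versus 500 µM of the lysine-reactive, reductant-cleavable probe OPA-S-S-alkyne (SILAC labeling time not stated). Probe-modified peptides were CuAAC-biotinylated, captured on neutravidin and eluted with DTT/IAA, then quantified by LC-MS/MS. R = median peptide ratio per lysine (500/50 µM), combined over 3 forward and 3 reverse SILAC replicates. Ratios are capped at 20; R < 2 = hyper-reactive.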
# Chain of WLS (lysine site: K217) (Q5T9L3 whole entry): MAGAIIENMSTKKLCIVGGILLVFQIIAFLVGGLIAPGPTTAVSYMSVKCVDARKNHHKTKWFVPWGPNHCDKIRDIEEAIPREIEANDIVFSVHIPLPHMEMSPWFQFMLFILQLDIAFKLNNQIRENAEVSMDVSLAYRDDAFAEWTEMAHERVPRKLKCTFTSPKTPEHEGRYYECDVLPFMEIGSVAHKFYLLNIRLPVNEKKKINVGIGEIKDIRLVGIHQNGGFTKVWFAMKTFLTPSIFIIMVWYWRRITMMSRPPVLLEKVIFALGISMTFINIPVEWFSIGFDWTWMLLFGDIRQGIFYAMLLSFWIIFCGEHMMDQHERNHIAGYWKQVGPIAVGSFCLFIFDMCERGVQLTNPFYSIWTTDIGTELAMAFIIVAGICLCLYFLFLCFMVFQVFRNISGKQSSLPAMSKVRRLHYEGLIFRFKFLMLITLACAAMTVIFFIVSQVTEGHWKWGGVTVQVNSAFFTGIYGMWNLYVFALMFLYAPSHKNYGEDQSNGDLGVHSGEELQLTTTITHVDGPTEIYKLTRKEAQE
row,Compound,lysine labeling ratio R10:1
1,C#CCNC(=O)CCSSCCC(=O)NCCc1ccc(C=O)c(C=O)c1,2.13
